Results published in PubChem BioAssay AID743398 (Broad Institute, 2014).
Among all 300,000 compounds or so, about 3,600 (1.2%) were called active. No stated cut-off is given here; in the data, active means activation above about 30% (passing the limit was not always enough); inconclusive means no clear call, values can overlap the other calls. The list comes from a sample in which actives are over-represented; it also holds similar structures and randomly drawn compounds.

assay: Wnt/beta-catenin pathway activators, primary screen, cell-based, plate reader, single point (AID 743398); details: Wnt/beta-catenin reporter cell assay, activator, at 9.35 µM, hits give high values;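 further: 0% = neutral control wells and 100% = positive control wells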

activation, active:
NC(=O)COC(=O)/C=C/c1ccc2ccccc2n1 48.3%, CCOc1ccc(/C(O)=C2\C(=O)C(=O)N(c3ccc(OC)cc3)C2c2ccccc2[N+](=O)[O-])cc1 (centres undefined) 53.5%, COc1ccc(CN2C(=O)C(C)S/C2=N/N=C/c2ccco2)cc1 (centres undefined) 39.6%, OC(c1ccccc1)c1nc(-c2cnc3ccccc3c2)cs1 (centres undefined) 50.7%, Cc1cc(OCc2cc(C(=O)NCc3cc(C(C)C)no3)no2)cc(C)c1Cl 40.5%, CN(C)c1ccnc2sc(C(=O)c3ccccc3)c(N)c12 79.3%, Cc1ccc2nc(N3CCN(C(=O)c4ccco4)CC3)sc2c1 40%, Cc1ccc(C(=O)Nc2ccn(C)n2)cc1 55.8%, CCc1ccccc1NC(=O)CSc1nnc([C@@H](NC(=O)OC(C)(C)C)C(C)CC)o1 (some centres undefined) 31.4%, Cc1ccc(NC(=O)Nc2ccccc2)c(Br)c1 50.8%, COc1ccc(/C=N/Nc2ccccc2C(=O)O)cc1 42.5%, Cn1c(SCc2c(F)cccc2Cl)nnc1-c1cnccn1 41.7%

activation, inactive:
c1cc(-c2ccc3[nH]ccc3c2)n2ccnc2c1 3.12%, CN1CCN(c2ccc3c(c2)OC[C@H](Cc2ccccc2)NS3(=O)=O)CC1 -3.42%, CC1CC(C)CN(CC(=O)Nc2ccc(S(N)(=O)=O)cc2)C1 (centres undefined) -0.27%, CC(C)Oc1ccc(CN2CCC2(C)C(=O)NCc2ccc(C(F)(F)F)cc2)cc1 (centres undefined) -2.84%, CCCNC(=O)C1(C)CCCN(Cc2cccc(C(F)(F)F)c2)C1 (centres undefined) -4.42%, Cc1cccc(C)c1Cn1c(C)c(C(=O)NCc2cccc(Cl)c2)sc1=O -7.17%, C[C@H]1[C@H](c2ccccc2)Oc2cc(Br)ccc2S(=O)(=O)N1Cc1cccc(F)c1 -3.84%, COC(=O)[C@]12C[C@H](CC(=O)NCCCCc3ccccc3)C(=O)N(Cc3ccc4c(c3)OCO4)C1=C[C@H](C(C)(C)C)O[C@@H]2C -8.78%, O=C(NCCCNC(=O)c1ccccc1Cl)c1cnccn1 -1.92%, COc1ccccc1N1CCN(C(=O)Cn2nnc(-c3cccs3)n2)CC1 -9.59%, O=C(CSc1ccc([N+](=O)[O-])cn1)Nc1ccc(N2CCOCC2)c(Cl)c1 -0.66%, O=C(NC(=O)N1CCOCC1)c1ccccc1 -2.28%, COc1ccc(F)cc1S(=O)(=O)N1CCCCC1 -0.652%, O=C(NNC(=O)c1cc2c(s1)CCCC2)c1ccccc1 27.6%, CCOC(=O)C1=C(C)NC(SC)=NC1c1ccccc1 (centres undefined) -2.32%, Cn1ccc(NC(=O)Nc2ccc(Cl)cc2)n1 20.1%, O=C(COC(=O)c1ccc(O)cc1O)NC(=O)c1ccccc1 -3.61%, O=C(CSc1nc2cccc(F)c2c(=O)n1-c1ccccc1)Nc1ccc2c(c1)CCC2 -0.606%, COc1ccccc1-c1ccc([C@@H]2C[C@H]3[C@H](CON3C)CN2S(=O)(=O)c2cc(Cl)cc(Cl)c2)cc1 -3.43%, COC(=O)C(C(=O)OC)c1ccccc1NS(=O)(=O)c1cccc2ccccc12 -4.59%, Cc1nc2ccc(NC(=O)C3CCCCC3)cc2s1 15.2%, O=C(N/N=C/c1ccc([N+](=O)[O-])o1)c1cn(-c2ccccc2)nc1-c1ccc(F)cc1 -0.879%, Cc1cc2nc(-c3ccc(F)cc3)c(Cc3ccsc3)n2c(C)c1Br -0.642%, CC1(C(=O)Nc2cccc3c2CCCC3)CCN1C(=O)C1(c2ccccc2)CC1 (centres undefined) -1.58%, COc1ccc(-c2nnc(-c3ccc4ccccc4c3)o2)cc1 3.21%, Cc1cc(C)c[n+](-c2nc3ccccc3nc2[N-]S(=O)(=O)c2cccs2)c1 -2.64%, O=c1oc2ccccc2c(=O)c2ccccc12 -3.29%, O=C(CSc1cccc[n+]1[O-])c1ccc(-c2ccccc2)cc1 10.1%, CS(=O)(=O)N1CCC(C(=O)N2CCN(c3ccccc3)CC2)CC1 -0.44%, COc1ccc(C2=NN(C(C)=O)C(c3ccccc3)C2)cc1 (centres undefined) 3.24%, CCc1nc2c(OCCOc3ccccc3)cccn2c1N(C)C(=O)c1ccccc1F -2.42%, CN(C)c1ccc(C2Nc3ccccc3C(=O)N2NS(=O)(=O)c2ccccc2)cc1 (centres undefined) -0.625%, CC1C(C)N(C(=O)CCl)c2ccccc2N1C(=O)CCl (centres undefined) -5.8%, O=C1Nc2ccccc2NC(c2ccc3c(c2)OCO3)=C1N(Cc1ccc(F)cc1)C(=O)c1ccco1 -2.97%, CCCOc1ccc(F)cc1-c1cc(C(=O)Nc2ccc(F)c(Cl)c2)[nH]n1 -0.991%, O=C(O)Cn1cnc2c(NCc3ccccc3)ncnc21 -0.517%, Cc1ccc(-c2ccc(CN3C(C(C)C)C(=O)N(Cc4cn(CCC5OCCO5)nn4)CCS3(=O)=O)cc2)cc1 (centres undefined) -0.655%, O=C(NCc1ccccc1)[C@H]1CCCN1C(=O)[C@H]1CCCN1C(=O)c1cc(F)cc(F)c1 0.924%, COc1ccc(C2=NN(C(=O)c3cccnc3)C(c3ccccc3)C2)cc1 (centres undefined) 1.72%, CCCCn1nnnc1C(c1ccccc1)N1CCN(c2ccccc2OC)CC1 (centres undefined) 1.03%, C#CCN([C@@H](C)C(=O)OCC)S(=O)(=O)c1ccc(Br)cc1F -2.08%, CN1CCCc2nc(-c3ccccc3)ccc21 28.7%, COC(=O)c1cc2c(c3c4cc(F)ccc4n(S(=O)(=O)c4ccccc4)c13)C(=O)N(Cc1ccccc1OC)C2 -6.32%, O=c1cc(Cn2nnc(-c3ccc(Cl)cc3)n2)nc2sccn12 3.21%, Cc1sc2ncnc(N3CCC(C(=O)Nc4ccc(F)cc4Cl)CC3)c2c1C -1.16%, COc1ccc(C(=O)NCc2ccc(Cl)cc2)cc1S(=O)(=O)N1CCCC1 -0.0405%, O=C(N/N=C/c1ccco1)c1csc2c1CCCC2 14.7%
